MITF primary: human MITF inhibition, primary screen. O75030. AlphaScreen MITF homodimerization, bead proximity signal. inhibition, % at 2.6 µM. 650,000 tested, 0.91% active; in the data active = inhibition above about 50%
FBW7 act: activators of human E3 ligase FBW7 | Q969H0 | AlphaScreen FBW7–phospho-cyclin E peptide binding, activator screen | normalized activity (activation), % at 26.1 µM | 650,000 tested, 0.13% active | AID 1259310; in the data active = normalized activity above about 1.9%;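 also: purified mutant Fbw7 with reduced substrate affinity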
GPR151 activ: activates the human receptor GPR151; PathHunter beta-arrestin GPR151 cells, luminescence; activation, % at 11.2 µM; 650,000 tested, 1% active; AID 1508602; in the data active = activation above about 4.9%
TEAD-YAP inh: TEAD-YAP interaction inhibition. HEK-TIYL cells, TEAD-Gal4/YAP UAS-luciferase luminescence. 640,000 tested, 1.4% active. inhibition, % at 9.12 µM; in the data active = inhibition above about 32%
A number is an active result. The list is not random: actives were taken first. Their share in the collection is about 3.5%.

How did CC(=O)Oc1ccc(C2Nc3c(C(=O)O)cccc3C3C=CCC32)cc1 (stereo not given) do in these assays?
MITF primary: 66; FBW7 act: inactive; GPR151 activ: inactive; TEAD-YAP inh: inactive

How did COc1ccc(CC(=O)N2CC(=O)Nc3ccccc32)cc1OC do in these assays?
MITF primary: inactive; FBW7 act: inactive; GPR151 activ: inactive; TEAD-YAP inh: inactive

How did N#CC1=C(SCc2ccccc2)NC(=O)CC1c1cccc([N+](=O)[O-])c1 (stereo not given) do in these assays?
MITF primary: inactive; FBW7 act: inactive; GPR151 activ: inactive; TEAD-YAP inh: inactive

What do the screens show for `FC(F)(F)c1cccc(CNc2ccnc(Nc3ccc(-n4ccnc4)cc3)n2)c1`?
MITF primary: inactive; FBW7 act: inactive; GPR151 activ: inactive; TEAD-YAP inh: 35.8

How did COc1ccc2c(c1)CC(c1nc3c(OCCN(C)C)cc(-c4cn[nH]c4)cc3s1)CO2 (stereo not given) do in these assays?
MITF primary: inactive; FBW7 act: inactive; GPR151 activ: inactive; TEAD-YAP inh: 73

What do the screens show for `O=C(CCNc1ccc(Cl)c(Cl)c1)c1cccs1`?
MITF primary: inactive; FBW7 act: inactive; GPR151 activ: inactive; TEAD-YAP inh: inactive

Results for Cc1cccc(-n2c(C)cc(C=C3C(=O)NC(=S)NC3=O)c2C)c1 ?
MITF primary: inactive; FBW7 act: inactive; GPR151 activ: inactive; TEAD-YAP inh: inactive

Results for O=C1OC(c2cccc3ccccc23)=N/C1=C/c1ccc(Cl)cc1 ?
MITF primary: inactive; FBW7 act: inactive; GPR151 activ: inactive; TEAD-YAP inh: inactive

What do the screens show for `O=[N+]([O-])c1ccc(NC(c2ccccn2)c2ccc3cccnc3c2O)cc1` (stereo not given)?
MITF primary: inactive; FBW7 act: inactive; GPR151 activ: inactive; TEAD-YAP inh: 87

How did O=C(Nc1ccc(-c2cn3ccccc3n2)cc1)c1ccncc1 do in these assays?
MITF primary: inactive; FBW7 act: inactive; GPR151 activ: inactive; TEAD-YAP inh: inactive

What do the screens show for `Cc1ccc2cc(N)ccc2n1`?
MITF primary: inactive; FBW7 act: inactive; GPR151 activ: inactive; TEAD-YAP inh: inactive

Results for CCCCN(c1ccccc1)c1ncnc2c1cnn2C ?
MITF primary: inactive; FBW7 act: inactive; GPR151 activ: inactive; TEAD-YAP inh: inactive

How did O=C(O)c1ccc(N=Cc2sc3ccccc3c2O)cc1 do in these assays?
MITF primary: inactive; FBW7 act: inactive; GPR151 activ: inactive; TEAD-YAP inh: 52.2

How did Cc1ccc(N=Cc2sc3ccccc3c2O)cc1C do in these assays?
MITF primary: inactive; FBW7 act: inactive; GPR151 activ: inactive; TEAD-YAP inh: 73.5

How did N#Cc1c(/N=C/c2ccc(O)cc2O)sc2c1CCCC2 do in these assays?
MITF primary: inactive; FBW7 act: inactive; GPR151 activ: inactive; TEAD-YAP inh: 61.4

What do the screens show for `COc1cccc2c1C(=O)c1c(O)c3c(c(O)c1C2=O)C[C@@](O)(C(=O)CO)C[C@@H]3O[C@H]1C[C@H](N)[C@@H](O)[C@H](C)O1`?
MITF primary: inactive; FBW7 act: inactive; GPR151 activ: inactive; TEAD-YAP inh: 62

How did Cn1c(Nc2nc(Nc3ccc(N4CCOCC4)cc3)c3ncn(-c4ccccc4)c3n2)nc2ccccc21 do in these assays?
MITF primary: inactive; FBW7 act: inactive; GPR151 activ: inactive; TEAD-YAP inh: 33

How did O=C1OC(c2ccc(Cl)cc2)=N/C1=C/c1ccccc1OC(=O)c1ccc(Br)cc1 do in these assays?
MITF primary: inactive; FBW7 act: inactive; GPR151 activ: inactive; TEAD-YAP inh: inactive

What do the screens show for `CC(C)[C@@H](Cn1nnc2ccccc21)NC(=O)c1cncc(O)c1`?
MITF primary: inactive; FBW7 act: inactive; GPR151 activ: inactive; TEAD-YAP inh: inactive

How did CC(C)(C)N1C(=O)c2ccc(C(=O)Nc3cccc(O)c3)cc2C1=O do in these assays?
MITF primary: inactive; FBW7 act: inactive; GPR151 activ: inactive; TEAD-YAP inh: 88.7

Results for CN(C)CCNc1ccnc2c(-c3cc4ccccc4o3)cnn12 ?
MITF primary: inactive; FBW7 act: inactive; GPR151 activ: inactive; TEAD-YAP inh: 68

Results for NC(c1nc2ccc(-c3ccncc3)cc2[nH]1)c1ccc(F)cc1F (stereo not given) ?
MITF primary: inactive; FBW7 act: inactive; GPR151 activ: inactive; TEAD-YAP inh: inactive

What do the screens show for `COc1ccccc1C1C(C#N)=C(N)Oc2cc3ccccc3cc21` (stereo not given)?
MITF primary: inactive; FBW7 act: inactive; GPR151 activ: inactive; TEAD-YAP inh: 37

How did Cc1ccc2nc(-c3cc4ccccc4oc3=O)cn2c1 do in these assays?
MITF primary: inactive; FBW7 act: inactive; GPR151 activ: inactive; TEAD-YAP inh: inactive

Results for CCOC(=O)C1=C(c2ccccc2)N=c2s/c(=C\c3ccco3)c(=O)n2C1c1cccs1 (stereo not given) ?
MITF primary: inactive; FBW7 act: inactive; GPR151 activ: inactive; TEAD-YAP inh: inactive
